About 83,000 compounds went through this panel and 20% of them were active in at least one assay; those are over-represented in the sample as a whole.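 Step 1: grow cells in 96-well plates. Step 2: add test compound at a single concentration. Step 3: incubate 48 h. Step 4: record percent growth.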 Active and inactive are the calls of the source. The calls were made as follows: active = growth percent below 10; inactive = the rest.
tested on: OVCAR-8 ovarian; experiment: NCI-60 one-dose screen, 48 h (100 = growth as untreated, 0 = no growth, -100 = all killed); conditions: 10 µM unless noted

SMILES	growth
Cc1ccc(OCCOCCOCCOc2ccc(C)n(O)c2=S)c(=S)n1O	39.3% (inactive)
C[C@@H]1NC(=O)[C@H](Cc2ccccc2)N(Cc2cccnc2)C1=O	102% (inactive)
C=CC(CC(c1ccccc1)(c1ccccc1)c1ccccc1)N(CC)CC (configuration not stated)	94% (inactive)

tested on: OVCAR-5 ovarian; experiment: as above; conditions: 10 µM unless noted

SMILES	growth
COc1ccc(/C=N/NC(=O)Cn2c(-c3ccc(S(C)(=O)=O)cc3)nc3ccccc32)cc1	99.7% (inactive)
CN(C)CCCn1c2c(c3ccncc3c1=O)C(=O)c1ccccc1-2	0.243% (active)
OC1(c2ccccc2)c2ccccc2N(c2ccccc2)c2ccc(Cl)cc21 (configuration not stated)	-72.3% (active)
CC1(/C=C/c2ccc(-c3ccccc3)cc2)CCn2cnc3ncnc(c32)N1O (configuration not stated)	47.9% (inactive)
C=C1C(=O)O[C@H]2[C@H]1CC/C(COC(=O)/C=C\C(=O)NCc1ccc(Cn3c(=O)sn(CCCCl)c3=O)cc1)=C\CC[C@@]1(C)O[C@@H]21	82.2% (inactive)
C#Cc1cccc(NC(=O)C2CCCCN2C(=O)CCl)c1 (configuration not stated)	-95% [8.25 µM] (active)
O=C1CCCC1[n+]1ccccc1 (configuration not stated)	70.5% (inactive)
N#C/C(=C\c1ccc(-c2cccc(Cl)c2)o1)C(=O)Nc1ncc(Cc2ccc(Cl)cc2)s1	47.1% (inactive)
O=S(O)c1cc(Cl)cc(Cl)c1OCc1ccccc1	99% (inactive)
O=C(C1=Cc2cc3ccccc3n2Cc2cnnn21)c1ccc(F)cc1	115% (inactive)
CC(C)Cc1nc(Nc2ccccc2)[nH]c(=O)c1C#N	84.9% (inactive)
C[N+]1=C(/C=C/c2ccccc2Cl)C(C)(C)c2ccccc21	100% (inactive)
CSc1ccc(N2C(=N)C(=S)N(c3ccc(C)cc3)C2=O)cc1	89% (inactive)
CC[C@H](Nc1nc(N)nc(C)c1C#N)c1nc2cccc(CN(C)c3ncc(C(=O)NO)cn3)c2c(=O)n1-c1ccccc1	3.2% (active)
CC(C)CCC[C@@H](C)[C@H]1CC[C@H]2[C@@H]3CC=C4c5sc(Nc6cc(C(F)(F)F)cc(C(F)(F)F)c6)nc5CC[C@]4(C)[C@H]3CC[C@]12C	106% (inactive)
N#CC1=C(N)Oc2c(sc3c(F)cccc23)C1c1ccc([N+](=O)[O-])cc1 (configuration not stated)	-14.6% (active)
c1ccc(-c2c(-c3ccccc3)[n+](Cc3ccc4ccccc4c3)cn2Cc2ccc3ccccc3c2)cc1	-29.1% (active)

SMILES	growth
O=C(CSc1nnnn1-c1ccccc1)Nc1ccc(Oc2ccccc2)cc1	92.2% (inactive)
Cc1ccc2c(c1)nc(C)n2-c1ncnc2c1CC(C)c1cc(O)ccc1N2C (configuration not stated)	89% (inactive)
Fc1ccc2[nH]cc(-c3nc(-c4c[nH]c5c(Cl)nccc45)cs3)c2c1	99.1% (inactive)
COc1ccc(Oc2ccc(/C=C/C(=O)c3ccc(OC)c(OC)c3)cc2)cc1	112% (inactive)
CCCCC#Cc1c(I)n(C2OC(CO[Si](C)(C)C(C)(C)C)C3OC(C)(C)OC32)c(=O)n(C(=O)c2ccccc2)c1=O (configuration not stated)	87.2% (inactive)
O=C(N/N=C/c1ccc(Cl)cc1)c1ccc(NC(=O)c2ccccn2)cc1	67.6% (inactive)
COc1cc(-c2cc(-c3ccc(Nc4nc(Nc5ccc(Cl)cc5)nc(Nc5ccc(Cl)cc5)n4)cc3)no2)cc(OC)c1OC	77.8% (inactive)
NCCCNc1nc2ccccc2c2c(=O)c3cc(Cl)ccc3sc12	-11.5% (active)
Cc1ccc(OCCOCCOCCOCCOCCOc2ccc(C)n(O)c2=S)c(=S)n1O	41.7% (inactive)
CC1(C)CC(=O)C2=C(C1)C(c1ccc(Cl)cc1)n1ncc(C#N)c1N2 (configuration not stated)	103% (inactive)
CN(C)/C(N)=N/N=C(\c1ccccc1)c1ccccn1	102% (inactive)
c1ccc(Nc2nc3c(s2)CCc2c[nH]cc2-3)nc1	108% (inactive)
COc1cc2c(cc1OCCCN1CCN(C(=S)SCCC(C#N)(c3ccccc3)c3ccccc3)CC1)N=C[C@@H]1CCCN1C2=O	-46.2% (active)
O=C(NCCCCCCNC(=O)OCc1ccc2c(Cl)cc(Cl)c(O)c2n1)OCc1ccc2c(Cl)cc(Cl)c(O)c2n1	-89.6% (active)
O=C(/C=C/c1ccccc1)N(C1CCCCC1)C1CCCCC1	106% (inactive)
C=CCn1cc(-c2nc3ccccc3s2)c2cc(-c3ccc4c5c(cccc35)C(=O)N(CCO)C4=O)ccc21	92.9% (inactive)
COc1cc(/C=C/C(=O)c2cccc(-n3cc(-c4ccc(Cl)cc4)[nH]c3=O)c2)ccc1O	91.4% (inactive)

— PubChem BioAssay (NCI)
